Source: the supplement of paper PMC10849652
About 7,900 targets were measured; listed, in parts, are those with a hit and a random draw of the rest. About 0.6% of all pairs of compound and target were hits.

Tests used:
Assay in all cases: log2 fold change, soluble protein after heating vs DMSO (PISA); higher = thermal stabilisation; K562 cells, 10 uM, 30 min; active = over 0.2 and 3.5 SD of the protein, either way, in both replicates (recomputed)
saracatinib = compound: CN1CCN(CCOc2cc(OC3CCOCC3)c3c(Nc4c(Cl)ccc5c4OCO5)ncnc3c2)CC1 [saracatinib]
How it was run: (§1)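 Aliquots of K562 cells (2×10^6 cells/mL) treated with 10 μM compound for 30 min were heated for 3 min over 48°C-58°C. After pooling and extraction in PBS with 0.5% NP-40 at 4°C, soluble protein from a 21,000xg, 90 min spin was quantified by TMTpro 16plex LC-MS/MS with channel sums equalised. Thermal stability is expressed against control samples, from duplicates, as a log2 fold change.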

sotrastaurin = compound: CN1CCN(c2nc(C3=C(c4c[nH]c5ccccc45)C(=O)NC3=O)c3ccccc3n2)CC1 [sotrastaurin]
How it was run: as §1

alvocidib = compound: CN1CC[C@H](c2c(O)cc(O)c3c(=O)cc(-c4ccccc4Cl)oc23)[C@H](O)C1 [alvocidib]
How it was run: as §1

Tubastatin A = compound: CN1CCc2c(c3ccccc3n2Cc2ccc(C(=O)NO)cc2)C1 [Tubastatin A]
How it was run: as §1

[1] = compound: CNC(=O)C1=CC=CC=C1NC2=NC(=NC=C2Cl)NC3=C(C=C(C=C3)N4CCOCC4)OC
How it was run: as §1

defactinib = compound: CNC(=O)c1ccc(Nc2ncc(C(F)(F)F)c(NCc3nccnc3N(C)S(C)(=O)=O)n2)cc1 [defactinib]
How it was run: as §1

rucaparib = compound: CNCc1ccc(-c2[nH]c3cc(F)cc4c3c2CCNC4=O)cc1 [rucaparib]
How it was run: as §1

[2] = compound: CNc1nc(-c2ccc3c(N)n[nH]c3c2)cc(N2C[C@@H](C(=O)NC3CCCCC3)CC[C@H]2C)n1
How it was run: as §1

encorafenib = compound: COC(=O)N[C@@H](C)CNc1nccc(-c2cn(C(C)C)nc2-c2cc(Cl)cc(NS(C)(=O)=O)c2F)n1 [encorafenib]
How it was run: as §1

[3] = compound: COC(=O)[C@H](CCSC)NC(=O)C1=C(C=C(C=C1)NC[C@H](CS)N)C2=CC=CC=C2
How it was run: as §1

Measured: log2 fold change

PI4K2A (UniProt Q9BTU6)
inactive: saracatinib 0.058 | sotrastaurin 0.041 | alvocidib 0.013 | Tubastatin A -0.008 | [1] -0.024 | defactinib -0.014 | rucaparib -0.027 | [2] -0.11 | encorafenib 0.057 | [3] 0.02

PMM2 (UniProt O15305)
UniProt O15305, sequence (O15305 whole entry, looked up): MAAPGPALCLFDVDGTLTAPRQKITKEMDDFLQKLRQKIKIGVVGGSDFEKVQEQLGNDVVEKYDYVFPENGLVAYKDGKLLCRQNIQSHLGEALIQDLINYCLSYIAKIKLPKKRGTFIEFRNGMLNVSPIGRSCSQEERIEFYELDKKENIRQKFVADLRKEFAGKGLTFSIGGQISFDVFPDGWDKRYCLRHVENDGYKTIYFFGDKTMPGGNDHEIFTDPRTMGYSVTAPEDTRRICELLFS
inactive: saracatinib -0.025 | sotrastaurin 0.062 | alvocidib 0.006 | Tubastatin A -0.031 | [1] -0.183 | defactinib 0.022 | rucaparib 0.018 | [2] -0.02 | encorafenib -0.006 | [3] 0.058

PMPCB (UniProt O75439)
UniProt O75439, sequence (O75439 whole entry, looked up): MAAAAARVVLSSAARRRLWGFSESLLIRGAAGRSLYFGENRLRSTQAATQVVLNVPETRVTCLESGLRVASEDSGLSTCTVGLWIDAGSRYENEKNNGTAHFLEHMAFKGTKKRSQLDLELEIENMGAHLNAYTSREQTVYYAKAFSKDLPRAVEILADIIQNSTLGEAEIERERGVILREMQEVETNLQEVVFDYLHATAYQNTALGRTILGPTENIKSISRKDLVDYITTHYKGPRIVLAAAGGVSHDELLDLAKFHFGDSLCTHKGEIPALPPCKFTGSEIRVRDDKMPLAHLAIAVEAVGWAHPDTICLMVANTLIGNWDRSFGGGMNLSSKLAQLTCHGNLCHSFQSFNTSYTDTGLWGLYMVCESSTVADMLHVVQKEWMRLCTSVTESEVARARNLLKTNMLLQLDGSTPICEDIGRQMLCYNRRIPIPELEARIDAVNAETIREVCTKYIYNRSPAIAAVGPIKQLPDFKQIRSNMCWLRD
inactive: saracatinib 0.001 | sotrastaurin 0.051 | alvocidib -0.073 | Tubastatin A -0.068 | [1] 0.005 | defactinib -0.042 | rucaparib -0.033 | [2] -0.003 | encorafenib -0.022 | [3] -0.029

PTTG1 (UniProt O95997)
UniProt O95997, sequence (O95997 whole entry, looked up): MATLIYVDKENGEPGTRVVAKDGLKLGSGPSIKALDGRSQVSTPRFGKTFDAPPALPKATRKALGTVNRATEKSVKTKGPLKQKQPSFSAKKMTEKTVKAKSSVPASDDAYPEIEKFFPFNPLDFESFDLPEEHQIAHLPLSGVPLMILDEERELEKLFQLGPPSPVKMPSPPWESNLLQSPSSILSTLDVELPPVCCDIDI
inactive: saracatinib -0.061 | sotrastaurin -0.004 | alvocidib 0.004 | Tubastatin A 0.141 | [1] -0.145 | defactinib -0.029 | rucaparib -0.145 | [2] -0.088 | encorafenib -0.001 | [3] 0.031

PTGES3 (UniProt Q15185)
UniProt Q15185, sequence (Q15185 whole entry, looked up): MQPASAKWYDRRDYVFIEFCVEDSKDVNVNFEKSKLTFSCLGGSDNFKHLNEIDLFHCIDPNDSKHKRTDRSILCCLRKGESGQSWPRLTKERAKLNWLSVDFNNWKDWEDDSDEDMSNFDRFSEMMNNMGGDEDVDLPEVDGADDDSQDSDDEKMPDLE
inactive: saracatinib -0.023 | sotrastaurin -0.057 | alvocidib -0.215 | Tubastatin A 0.023 | [1] 0.088 | defactinib -0.205 | rucaparib -0.059 | [2] 0.034 | encorafenib 0.032 | [3] -0.068

PSMD9 (UniProt O00233)
inactive: saracatinib -0.022 | sotrastaurin 0.001 | alvocidib -0.012 | Tubastatin A 0.002 | [1] -0.016 | defactinib -0.034 | rucaparib -0.004 | [2] -0.031 | encorafenib -0.023 | [3] 0.005

POLR2D (UniProt O15514)
inactive: saracatinib 0.064 | sotrastaurin 0.015 | alvocidib 0.22 | Tubastatin A -0.064 | [1] -0.114 | defactinib 0.165 | rucaparib 0.056 | [2] 0.026 | encorafenib 0.003 | [3] -0.038

PRKCB isoform 2 (UniProt P05771)
active: sotrastaurin -0.343
inactive: saracatinib -0.006 | alvocidib -0.014 | Tubastatin A -0.004 | [1] 0.012 | defactinib -0.03 | rucaparib 0.001 | [2] -0.03 | encorafenib 0.031 | [3] -0.001

PPP2R5C isoform 5 (UniProt Q13362)
inactive: saracatinib 0.007 | sotrastaurin -0.018 | alvocidib -0.045 | Tubastatin A 0.014 | [1] -0.02 | defactinib -0.044 | rucaparib -0.019 | [2] 0.023 | encorafenib 0.126 | [3] -0.042

PPT1 (UniProt P50897)
inactive: saracatinib -0.007 | sotrastaurin 0.029 | alvocidib 0.005 | Tubastatin A -0.038 | [1] 0.024 | defactinib 0.024 | rucaparib 0.047 | [2] -0.019 | encorafenib -0.023 | [3] -0.002

PAK4 (UniProt O96013)
inactive: saracatinib -0.047 | sotrastaurin 0.098 | alvocidib -0.06 | Tubastatin A 0.005 | [1] -0.012 | defactinib -0.017 | rucaparib -0.067 | [2] 0 | encorafenib 0.085 | [3] 0.03

PC (UniProt P11498)
UniProt P11498, sequence (P11498 whole entry, looked up): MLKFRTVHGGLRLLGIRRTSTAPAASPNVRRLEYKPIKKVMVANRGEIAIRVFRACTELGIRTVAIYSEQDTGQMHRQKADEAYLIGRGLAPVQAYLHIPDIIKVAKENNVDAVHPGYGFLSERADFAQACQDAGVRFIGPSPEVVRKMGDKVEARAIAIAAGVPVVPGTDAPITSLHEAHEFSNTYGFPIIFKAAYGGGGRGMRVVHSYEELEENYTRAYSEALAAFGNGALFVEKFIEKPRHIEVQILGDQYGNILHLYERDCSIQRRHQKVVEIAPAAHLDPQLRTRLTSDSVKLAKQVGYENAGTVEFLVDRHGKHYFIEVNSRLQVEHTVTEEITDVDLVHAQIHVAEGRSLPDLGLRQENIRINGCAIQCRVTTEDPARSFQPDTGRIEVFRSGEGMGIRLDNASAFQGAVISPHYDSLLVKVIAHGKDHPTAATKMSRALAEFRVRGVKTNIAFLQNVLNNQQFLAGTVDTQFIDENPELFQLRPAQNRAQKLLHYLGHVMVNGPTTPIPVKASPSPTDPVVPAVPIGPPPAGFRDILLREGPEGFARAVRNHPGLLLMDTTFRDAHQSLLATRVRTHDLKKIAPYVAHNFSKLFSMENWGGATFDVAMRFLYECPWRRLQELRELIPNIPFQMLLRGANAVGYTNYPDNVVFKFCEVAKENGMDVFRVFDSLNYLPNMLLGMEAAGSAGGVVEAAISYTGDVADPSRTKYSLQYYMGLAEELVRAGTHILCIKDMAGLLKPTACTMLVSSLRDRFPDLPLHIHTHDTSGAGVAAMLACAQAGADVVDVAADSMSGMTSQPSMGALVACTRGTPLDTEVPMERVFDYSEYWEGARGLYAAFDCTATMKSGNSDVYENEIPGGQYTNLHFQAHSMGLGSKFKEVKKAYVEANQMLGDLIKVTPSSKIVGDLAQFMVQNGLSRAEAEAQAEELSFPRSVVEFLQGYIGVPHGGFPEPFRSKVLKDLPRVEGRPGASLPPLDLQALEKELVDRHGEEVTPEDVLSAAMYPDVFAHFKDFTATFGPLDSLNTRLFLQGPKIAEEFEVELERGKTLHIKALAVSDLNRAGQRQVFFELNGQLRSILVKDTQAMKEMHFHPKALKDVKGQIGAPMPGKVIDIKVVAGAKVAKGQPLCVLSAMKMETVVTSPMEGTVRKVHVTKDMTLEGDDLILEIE
inactive: saracatinib -0.088 | sotrastaurin -0.033 | alvocidib -0.005 | Tubastatin A 0.001 | [1] -0.023 | defactinib -0.113 | rucaparib 0.043 | [2] 0.09 | encorafenib -0.044 | [3] -0.076

PRPF3 (UniProt O43395)
inactive: saracatinib -0.023 | sotrastaurin -0.114 | alvocidib 0.24 | Tubastatin A 0.07 | [1] -0.021 | defactinib -0.239 | rucaparib -0.041 | [2] -0.001 | encorafenib 0.171 | [3] -0.025

POLR2C (UniProt P19387)
inactive: saracatinib -0.096 | sotrastaurin -0.015 | alvocidib 0.204 | Tubastatin A -0.049 | [1] -0.043 | defactinib 0.133 | rucaparib 0.059 | [2] 0.03 | encorafenib 0.002 | [3] -0.045

PGK2 (UniProt P07205)
UniProt P07205, sequence (P07205 whole entry, looked up): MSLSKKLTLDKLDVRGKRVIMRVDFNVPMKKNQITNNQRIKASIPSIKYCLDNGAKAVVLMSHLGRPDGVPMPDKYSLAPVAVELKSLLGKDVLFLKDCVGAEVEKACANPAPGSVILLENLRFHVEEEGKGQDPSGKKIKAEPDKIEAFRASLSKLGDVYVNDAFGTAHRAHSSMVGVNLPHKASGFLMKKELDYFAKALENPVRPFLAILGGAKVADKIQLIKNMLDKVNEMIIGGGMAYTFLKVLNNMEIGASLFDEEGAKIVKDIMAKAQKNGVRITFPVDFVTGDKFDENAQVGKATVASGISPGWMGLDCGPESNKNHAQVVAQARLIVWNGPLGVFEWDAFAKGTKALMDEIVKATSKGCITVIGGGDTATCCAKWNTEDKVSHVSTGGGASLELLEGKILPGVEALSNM
inactive: saracatinib -0.196 | sotrastaurin 0.154 | alvocidib 0.017 | Tubastatin A -0.041 | defactinib 0.037 | rucaparib -0.248 | [2] -0.131 | encorafenib -0.056 | [3] 0.038

PSMD6 (UniProt Q15008)
inactive: saracatinib -0.044 | sotrastaurin -0.035 | alvocidib 0.056 | Tubastatin A 0.025 | [1] 0.013 | defactinib 0.046 | rucaparib 0.051 | [2] 0.062 | encorafenib 0.056 | [3] -0.021

PELP1 (UniProt Q8IZL8)
inactive: saracatinib -0.002 | sotrastaurin -0.007 | alvocidib -0.066 | Tubastatin A -0.021 | [1] -0.027 | defactinib -0.082 | rucaparib -0.054 | [2] -0.069 | encorafenib -0.012 | [3] 0.004

PSMA3 (UniProt P25788)
inactive: saracatinib 0.012 | sotrastaurin 0.038 | alvocidib -0.043 | Tubastatin A -0.006 | [1] 0.014 | defactinib 0.048 | rucaparib -0.001 | [2] 0.02 | encorafenib 0.034 | [3] 0

PISD (UniProt Q9UG56)
active: [2] 0.252
inactive: saracatinib -0.095 | sotrastaurin 0.061 | alvocidib 0 | Tubastatin A 0.019 | [1] 0.026 | defactinib -0.054 | rucaparib 0.06 | encorafenib 0.063 | [3] 0.028

PGGHG (UniProt Q32M88)
inactive: saracatinib 0.061 | sotrastaurin -0.014 | alvocidib 0.009 | Tubastatin A 0.04 | [1] -0.029 | defactinib 0.127 | rucaparib 0.02 | [2] 0.017 | encorafenib -0.086 | [3] -0.02

PPP2R5E (UniProt Q16537)
inactive: saracatinib -0.077 | sotrastaurin 0.012 | alvocidib -0.069 | Tubastatin A 0.005 | [1] 0.083 | defactinib -0.025 | rucaparib -0.008 | [2] 0.074 | encorafenib 0.021 | [3] -0.017

POLD3 (UniProt Q15054)
UniProt Q15054, sequence (Q15054 whole entry, looked up): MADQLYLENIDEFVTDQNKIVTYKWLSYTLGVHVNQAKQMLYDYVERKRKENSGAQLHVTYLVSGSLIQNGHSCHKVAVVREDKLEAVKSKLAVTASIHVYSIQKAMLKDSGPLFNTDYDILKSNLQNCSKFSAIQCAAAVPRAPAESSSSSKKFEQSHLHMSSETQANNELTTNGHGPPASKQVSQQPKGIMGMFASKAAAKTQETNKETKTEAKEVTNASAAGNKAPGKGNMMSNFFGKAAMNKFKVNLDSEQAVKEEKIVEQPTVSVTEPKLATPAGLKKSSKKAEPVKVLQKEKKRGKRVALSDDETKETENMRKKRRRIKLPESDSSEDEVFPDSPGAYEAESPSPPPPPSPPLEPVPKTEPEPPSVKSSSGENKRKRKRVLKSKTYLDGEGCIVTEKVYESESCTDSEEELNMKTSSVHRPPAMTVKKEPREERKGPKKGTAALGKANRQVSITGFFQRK
inactive: saracatinib -0.035 | sotrastaurin -0.131 | alvocidib -0.229 | Tubastatin A 0.137 | [1] 0.01 | defactinib -0.225 | rucaparib 0.018 | [2] 0.042 | encorafenib 0.082 | [3] -0.047

POGZ (UniProt Q7Z3K3)
UniProt Q7Z3K3, sequence (Q7Z3K3 whole entry, looked up): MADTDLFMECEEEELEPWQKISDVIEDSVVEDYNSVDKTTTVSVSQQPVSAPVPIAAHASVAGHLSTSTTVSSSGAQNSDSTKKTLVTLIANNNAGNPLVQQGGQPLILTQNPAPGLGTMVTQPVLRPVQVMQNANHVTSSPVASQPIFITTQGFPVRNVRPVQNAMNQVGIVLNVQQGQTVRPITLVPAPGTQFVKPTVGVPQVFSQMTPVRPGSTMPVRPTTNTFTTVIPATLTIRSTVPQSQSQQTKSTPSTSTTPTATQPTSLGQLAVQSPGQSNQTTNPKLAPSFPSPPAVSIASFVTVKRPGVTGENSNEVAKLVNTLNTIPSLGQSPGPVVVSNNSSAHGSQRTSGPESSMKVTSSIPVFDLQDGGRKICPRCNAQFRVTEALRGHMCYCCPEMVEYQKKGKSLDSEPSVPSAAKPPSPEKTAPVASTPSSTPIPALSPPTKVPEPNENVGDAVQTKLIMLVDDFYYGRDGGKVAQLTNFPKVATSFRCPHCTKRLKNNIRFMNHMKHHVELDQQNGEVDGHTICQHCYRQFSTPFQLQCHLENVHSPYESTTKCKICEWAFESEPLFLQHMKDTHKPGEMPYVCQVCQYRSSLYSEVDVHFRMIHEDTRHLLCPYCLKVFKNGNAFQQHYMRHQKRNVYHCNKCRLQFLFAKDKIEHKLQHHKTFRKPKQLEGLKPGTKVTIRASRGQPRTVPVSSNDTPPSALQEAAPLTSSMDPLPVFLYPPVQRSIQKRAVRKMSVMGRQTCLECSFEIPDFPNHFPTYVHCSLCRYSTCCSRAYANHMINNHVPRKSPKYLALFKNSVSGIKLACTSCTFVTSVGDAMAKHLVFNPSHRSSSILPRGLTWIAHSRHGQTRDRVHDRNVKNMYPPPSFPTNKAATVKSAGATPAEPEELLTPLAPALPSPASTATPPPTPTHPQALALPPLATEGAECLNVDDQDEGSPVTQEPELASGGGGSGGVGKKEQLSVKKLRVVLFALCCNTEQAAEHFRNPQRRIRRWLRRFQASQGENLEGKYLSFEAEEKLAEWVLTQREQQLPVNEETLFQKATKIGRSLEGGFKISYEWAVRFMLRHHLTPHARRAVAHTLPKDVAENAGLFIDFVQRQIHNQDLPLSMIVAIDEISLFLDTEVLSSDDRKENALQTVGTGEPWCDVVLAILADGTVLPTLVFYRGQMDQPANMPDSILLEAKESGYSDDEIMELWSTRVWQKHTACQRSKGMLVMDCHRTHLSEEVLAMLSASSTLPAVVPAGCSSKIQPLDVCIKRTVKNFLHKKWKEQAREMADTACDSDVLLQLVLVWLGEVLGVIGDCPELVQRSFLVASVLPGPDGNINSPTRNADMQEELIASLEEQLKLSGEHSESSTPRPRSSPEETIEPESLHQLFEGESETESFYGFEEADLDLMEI
inactive: saracatinib -0.134 | sotrastaurin -0.186 | alvocidib -0.065 | Tubastatin A -0.071 | [1] 0.056 | defactinib -0.162 | rucaparib 0.196 | [2] 0.136 | encorafenib -0.02 | [3] -0.043

PRPF38A (UniProt Q8NAV1)
inactive: saracatinib 0.019 | sotrastaurin 0.016 | alvocidib -0.024 | Tubastatin A -0.024 | [1] 0.052 | defactinib -0.036 | rucaparib 0.121 | [2] -0.035 | encorafenib -0.034 | [3] -0.008

PRKAR1B (UniProt P31321)
UniProt P31321, sequence (P31321 whole entry, looked up): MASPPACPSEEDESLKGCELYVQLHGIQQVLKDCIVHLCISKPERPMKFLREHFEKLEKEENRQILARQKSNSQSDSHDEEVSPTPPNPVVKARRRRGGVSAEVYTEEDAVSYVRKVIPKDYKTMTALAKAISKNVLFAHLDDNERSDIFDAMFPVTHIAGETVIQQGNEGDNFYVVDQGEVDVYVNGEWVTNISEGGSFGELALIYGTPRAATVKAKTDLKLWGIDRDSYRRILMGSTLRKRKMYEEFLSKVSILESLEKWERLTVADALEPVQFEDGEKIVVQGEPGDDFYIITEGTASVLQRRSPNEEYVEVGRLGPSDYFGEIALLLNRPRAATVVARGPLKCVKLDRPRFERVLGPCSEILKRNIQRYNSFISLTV
inactive: saracatinib -0.137 | sotrastaurin -0.02 | alvocidib 0.128 | Tubastatin A 0.035 | [1] 0.247 | defactinib 0.117 | rucaparib 0.029 | [2] 0.047 | encorafenib 0.056 | [3] -0.067

PDE6D (UniProt O43924)
inactive: saracatinib -0.074 | sotrastaurin 0.035 | alvocidib -0.051 | Tubastatin A 0.029 | [1] -0.102 | defactinib -0.043 | [2] 0.119 | [3] 0.068

PBX2 (UniProt P40425)
inactive: saracatinib 0.082 | sotrastaurin -0.023 | alvocidib -0.141 | Tubastatin A -0.069 | [1] -0.022 | defactinib -0.36 | [2] -0.046 | [3] -0.044

PHKA1 (UniProt P46020)
inactive: saracatinib -0.12 | sotrastaurin 0.058 | alvocidib -0.073 | Tubastatin A -0.256 | [1] 0.101 | rucaparib -0.283 | [2] 0.027 | encorafenib -0.295

PEX5 isoform 4 (UniProt P50542)
inactive: saracatinib -0.425 | sotrastaurin -0.207 | alvocidib -0.088 | Tubastatin A 0.077 | [1] 0.178 | defactinib 0.006 | [2] 0.182 | [3] -0.097

PURA (UniProt Q00577)
inactive: saracatinib 0.061 | sotrastaurin 0.063 | alvocidib 0.321 | Tubastatin A 0.001 | [1] 0.059 | defactinib 0.347 | rucaparib 0.309 | [2] 0.076 | encorafenib 0.086 | [3] 0.04

POLB (UniProt P06746)
inactive: saracatinib -0.21 | sotrastaurin -0.16 | alvocidib 0.195 | Tubastatin A 0.138 | [1] 0.062 | rucaparib 0.095 | [2] 0.05 | encorafenib 0.031
